Bioassay records as filed in PubChem BioAssay.
Only some compounds are listed: those with a hit (about 4.5% of all), similar ones and a draw of the others.
hgDAF-12 ag = H. glycines DAF-12 receptor agonists, primary screen, cell-based, luminescence, HEK293, GAL4 fusion, UAS-luciferase; HEK293 GAL4-hgDAF12 UAS-luciferase reporter, agonist luminescence; normalized to butyrate control; activation, % at 6.8 µM; 1.8% of 370,000 active;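 active = activation above a cutoff set at the mean of all screened compounds plus 3 SD, cut at about 10% in these data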;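 note: 0% = DMSO wells and 100% = sodium butyrate wells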
hcDAF12 agonist = H. contortus DAF-12 nuclear receptor activators, primary screen, cell-based, luminescence, HEK293, lit1-tk-luc reporter; AID 652067, 2013; 1.4% of 370,000 active; activation, % at 6.8 µM; HEK293 hcDAF-12 lit1-tk-luc reporter; 0% DMSO, 100% Δ7-dafachronic acid;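 active = activation above the mean of all tested compounds plus 3 SD, cut at about 5.5% in these data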;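 note: 100% = response to 3 µM Δ7-dafachronic acid high control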
DAX1 inh-1 = DAX1 (NR0B1) inhibitors, primary screen, cell-based, HEK293, Gal4-DAX1, luciferase luminescence | 0.99% of 340,000 active | AID 504766, 2011 | inhibition, % at 6.75 µM | HEK293 Gal4-DAX1 luciferase reporter;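 active = inhibition above the mean over all tested compounds plus 3 SD, cut at about 4.2% in these data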;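 note: 0% = DAX1-transfected cells with DMSO and 100% = empty-vector control cells with DMSO; inhibition shows as a rise in luminescence from relieved DAX1 repression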
Target sequence (P51843 207-470 limits assumed): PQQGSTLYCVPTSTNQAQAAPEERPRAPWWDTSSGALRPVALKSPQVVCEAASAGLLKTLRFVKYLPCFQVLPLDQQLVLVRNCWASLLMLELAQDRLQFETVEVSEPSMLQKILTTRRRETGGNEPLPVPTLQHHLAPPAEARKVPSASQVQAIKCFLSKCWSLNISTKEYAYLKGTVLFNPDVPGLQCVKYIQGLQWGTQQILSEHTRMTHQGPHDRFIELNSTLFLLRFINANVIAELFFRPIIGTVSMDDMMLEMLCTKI
DAX1 inh-2 = DAX1 (NR0B1) inhibitors on StAR promoter, primary screen, cell-based, luminescence, SF-1 (NR5A1), full-length DAX-1 | 1.1% of 370,000 active | HEK293T StAR-luciferase reporter, SF-1/DAX-1 repression relief | AID 652010, 2013 | inhibition, % at 6.8 µM;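 active = inhibition above the mean over all tested compounds plus 3 SD, cut at about 3.6% in these data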;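 note: 0% = DAX-1 cells with DMSO and 100% = cells lacking DAX-1 with DMSO; higher inhibition means more luminescence from relief of DAX-1 repression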
ssDAF12 agonist = S. stercoralis DAF-12 nuclear receptor activators, primary screen, cell-based, luminescence, HEK293, GRIP1 co-expression, lit1-tk-luc; HEK293 ssDAF-12/GRIP1 lit1-tk-luc reporter; % of 3 µM dafachronic acid response; activation, % at 6.8 µM; 1% of 370,000 active;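 active = activation above the mean over all tested compounds plus 3 SD, cut at about 0.9% in these data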;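 note: 0% = DMSO-only wells and 100% = 3 µM delta7-dafachronic acid wells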
GAA850 FXN act = FXN promoter activators, primary screen, cell-based, luciferase luminescence, HEK293 lucGAA850. HEK293 lucGAA850 FXN promoter luciferase reporter, 24 h; percent of 10 µM SAHA response. activation, % at 6 µM. 0.56% of 360,000 active;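 active = activation above the average of all compounds screened plus 3 SD, cutoff fixed separately per campaign, cut at about 7.5% in these data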;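 note: 0% = DMSO wells and 100% = 10 µM SAHA wells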
An asterisk follows results filed as active; . = no result given.

SMILES | hgDAF-12 ag | hcDAF12 agonist | DAX1 inh-1 | DAX1 inh-2 | ssDAF12 agonist | GAA850 FXN act
C=CCn1c(SCC(=O)c2ccc(F)cc2)nnc1-c1ccc2c(c1)OCO2 | -3 | -2 | 0 | -1 | 1.3* | 2
O=C(COc1ccc2ccccc2c1Br)NC(=S)Nc1cccc(CO)c1 | 11* | 1 | -2 | 2 | 0 | 0
CC(=O)c1ccc(S(=O)(=O)N2CCN(C(=O)CCC3CCCC3)CC2)cc1 | -1 | -2 | -2 | -2 | -1 | 2
O=C(Nc1ccc2oc(=O)ccc2c1)c1ccccc1[N+](=O)[O-] | 0 | 1 | 1 | -2 | -1 | -1
COCCN(Cc1cc2cc(C)ccc2n2nnnc12)C(=S)Nc1ccc(C)cc1 | 2 | -1 | 4.6* | 0 | -1 | 3
O=c1c(N2CCOCC2)c(N2CCOCC2)c1=O | -1 | -1 | 7.2* | 0 | -2 | 0
Cn1ncc2c(NCCO)nc(Cl)nc21 | -2 | -2 | 1 | 0 | 1.5* | 1
Cc1c(C(=O)N2CCC[C@H]2C(N)=O)oc2c(F)cccc12 | 1 | 0 | 6.0* | 0 | -1 | 1
Cc1cccc(NC(=O)c2nc[nH]c2C(=O)N2CCN(C(=O)OC(C)(C)C)CC2)c1 | 0 | -2 | 3 | 0 | -1 | -2
CC1=NN(C(N)=S)C(=O)C1N=Nc1cccc(Cl)c1 (stereo unspecified) | 7 | 6.1* | 1 | 1 | 1 | 4
O=C(NCCc1c[nH]c2ccccc12)OCc1cn(Cc2ccc(C(F)(F)F)cc2)nn1 | -7 | -3 | . | 0 | -1 | .
CCOC(=O)C1CCN(C(=O)c2ccc(OCC(=O)Nc3cccc(C(F)(F)F)c3)c(OC)c2)CC1 | -6 | -4 | -5 | -6 | -2 | -3
Oc1ccc(-c2csc(Nc3ccccn3)n2)cc1 | 11* | 5 | 4.7* | 1 | 0 | 4
CC(=O)Cn1ncc(Br)c(Br)c1=O | 0 | 0 | 6.6* | -1 | -2 | 1
CCOC(=O)[C@@]12CCCC3=C1N(CCC3)C(=O)[C@H]2CC(=O)N1CCN(C(=O)C2CC2)CC1 | 1 | -3 | . | 0 | -1 | .
COc1ccc2c(c1)CNC2CS(=O)(=O)NC1CCCC1 (stereo unspecified) | 1 | 2 | . | -1 | 0 | .
Cc1cccc(NC(=O)CSc2nc(=O)n3ccccc3n2)c1C | 0 | 1 | 1 | -1 | -1 | 0
Cc1cc(NC(=O)c2cccs2)ncc1NC(=O)C(C)C | 11* | 0 | 2 | 1 | 1 | 3
Cc1ccsc1C1Nc2ccccc2-c2nc3ccccc3n21 (stereo unspecified) | 11* | 2 | 1 | 2 | 0 | 6
O=S1(=O)C=CCN1Cc1cn(Cc2cccc(C(F)(F)F)c2)nn1 | 5 | -1 | . | 1 | -1 | .
CN1CCC(=NNC(=O)c2cc(-c3ccc(Cl)cc3)n[nH]2)CC1 | 8 | -1 | 1 | 1 | -2 | 1
NC(=O)c1cnn(-c2cc(Oc3ccccc3)ncn2)c1N | 9 | 2 | 2 | 3.7* | 0 | 7
O=C(CN1CCC(NC(=O)Nc2ccc(Cl)cc2)CC1)Nc1ccc2c(c1)OCCO2 | 3 | -3 | . | 0 | -1 | .
Cc1nc2ccccc2c(=O)n1NC(=O)c1ccc(Cl)cc1 | 5 | -1 | 2 | -1 | -1 | 2
Cn1c(CC(=O)Nc2ccc(F)cc2)c(Sc2ccccc2)c2ccccc21 | 0 | 6.5* | 0 | 0 | -1 | 1
SMILES | hgDAF-12 ag | hcDAF12 agonist | DAX1 inh-1 | DAX1 inh-2 | ssDAF12 agonist | GAA850 FXN act
N#Cc1ccccc1COC(=O)c1cc(=O)c2ccccc2o1 | 2 | 6.4* | 2 | 0 | -1 | 1
Cc1nn2c3c(cnc2c1-c1ccccc1)C(=O)CCC3 | -1 | 0 | 0 | 1 | -1 | -2
COC(=O)c1ccc(N/N=C/c2cc([N+](=O)[O-])cc(OC)c2O)cc1 | 0 | 1 | 0 | 1 | -1 | 0
O=C(O)CCSc1ncnc2sc(-c3ccccc3)cc12 | -14 | -5 | 0 | -2 | -3 | -13
COc1ccc([N+](=O)[O-])cc1NC(=O)CSCc1ccc(Br)cc1 | 2 | 2 | -2 | 0 | 1.0* | 3
CCOP(=O)(OCC)C(NC(=O)Nc1ccc(Cl)cc1)C(=O)N(CC)CC (stereo unspecified) | 3 | 0 | 1 | 0 | 1.5* | 1
